Results from PubChem BioAssay (NCI).
About 79,000 compounds went through this panel and 15% of them were active in at least one assay; those are over-represented in the sample as a whole. Values without a mark were called inactive. The source made the active and inactive calls. Cut-off read from the data, not from the text of the source: active = growth inhibition above about 70%; inactive = the rest.

What was measured:
[1] = NCI Yeast Anticancer Drug Screen. Data for the rad50 strain (AID 155);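 note: 0% = growth of vehicle-only cultures of the same strain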; conditions: S. cerevisiae rad50 strain growth inhibition; at 50.0 µM; stronger effect = higher value
In short: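 DNA repair mutant yeast, compound exposure, growth read-out; inhibition is taken relative to vehicle.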

[2] = NCI Yeast Anticancer Drug Screen. Data for the mec2-1 strain (AID 157); conditions: S. cerevisiae mec2-1 strain, at 50.0 µM, stronger effect = higher value
In short: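 Using mec2-1 yeast: add compound, measure growth, express inhibition versus vehicle-treated cultures.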

[3] = NCI Yeast Anticancer Drug Screen. Data for the sgs1 mgt1 strain (AID 161);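 note: 0% = growth of cultures given vehicle only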; conditions: S. cerevisiae sgs1 mgt1 strain, at 50.0 µM, stronger effect = higher value
In short: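 Percent growth inhibition was derived by comparing compound-exposed mutant yeast with vehicle-exposed cultures. The strain carries alterations in DNA damage repair.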

[4] = NCI Yeast Anticancer Drug Screen. Data for the cln2 rad14 strain (AID 165);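 note: 0% = growth equal to vehicle treated cultures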; conditions: S. cerevisiae cln2 rad14 strain, at 50.0 µM, stronger effect = higher value
In short: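 Yeast strain cln2 rad14, bearing defects in cell cycle control and DNA repair, serves as the test system; values reflect growth inhibition compared with vehicle.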

[5] = NCI Yeast Anticancer Drug Screen. Data for the bub3 strain (AID 167); conditions: S. cerevisiae bub3 mutant strain, at 50.0 µM, stronger effect = higher value
In short: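 In this screen, a yeast mutant lacking normal mitotic checkpoint function is challenged with compound. Relative growth versus vehicle gives the inhibition value.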

[6] = NCI Yeast Anticancer Drug Screen. Data for the mlh1 rad18 strain (AID 175); conditions: S. cerevisiae mlh1 rad18 strain growth inhibition; at 50.0 µM; stronger effect = higher value
In short: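 Steps: expose repair-defective yeast to compound; measure growth; express inhibition against vehicle-treated controls.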

## O=C(/C=C/c1ccc(Cl)c(Cl)c1)c1ccccc1
[1]
  growth inhibition: -7.1%
[2]
  growth inhibition: -52.9%
[3]
  growth inhibition: -7.9%
[4]
  growth inhibition: -16.9%
[5]
  growth inhibition: 35%
[6]
  growth inhibition: -59.4%

## CCOC(=O)C(c1ccccc1)c1ccccc1
[1]
  growth inhibition: -11.4%
[2]
  growth inhibition: -26.7%
[3]
  growth inhibition: -17.6%
[4]
  growth inhibition: -43.2%
[5]
  growth inhibition: -12.8%
[6]
  growth inhibition: -12.2%

## C=CCSc1nc2ccc(N3C(=O)CCC3=O)cc2s1
[1]
  growth inhibition: 15.4%
[2]
  growth inhibition: -11.7%
[3]
  growth inhibition: -10.6%
[4]
  growth inhibition: 10.2%
[5]
  growth inhibition: 6.05%
[6]
  growth inhibition: 4%

## CSc1nc2nc[nH]c2c(=O)[nH]1
[1]
  growth inhibition: 3.45%
[2]
  growth inhibition: 0.3%
[3]
  growth inhibition: -16.2%
[4]
  growth inhibition: -14.2%
[5]
  growth inhibition: -1.85%
[6]
  growth inhibition: -3.65%

## COC1/C=C/OC2(C)Oc3c(C)c(O)c4c(O)c(c(/C=N/N5CCN(Cc6cccc(C(F)(F)F)c6)CC5)c(O)c4c3C2=O)NC(=O)C(C)=C/C=C/C(C)C(O)C(C)C(O)C(C)C(OC(C)=O)C1C (stereo unspecified)
[1]
  growth inhibition: 11.7%
[2]
  growth inhibition: 30.7%
[3]
  growth inhibition: 35.3%
[4]
  growth inhibition: 27.2%
[5]
  growth inhibition: 11.8%
[6]
  growth inhibition: 43.1%

## CC1=CC(O)C(C(O)(C(F)(F)F)C(F)(F)F)C(C)(C)C1 (stereo unspecified)
[1]
  growth inhibition: -26.8%
[2]
  growth inhibition: -41.2%
[3]
  growth inhibition: -9.95%
[4]
  growth inhibition: -4.6%
[5]
  growth inhibition: 0.15%
[6]
  growth inhibition: -1.25%

## N#C/C(=C\c1ccco1)C(=O)Nc1ccc(Br)cc1
[1]
  growth inhibition: 27.9%
[2]
  growth inhibition: -3.75%
[3]
  growth inhibition: 1.65%
[4]
  growth inhibition: -35.8%
[5]
  growth inhibition: 9.1%
[6]
  growth inhibition: 23.8%

## COC1CCC(C(C)(C)C)CC1 (stereo unspecified)
[1]
  growth inhibition: 2.45%
[2]
  growth inhibition: -11.6%
[3]
  growth inhibition: 0.15%
[4]
  growth inhibition: -3.8%
[5]
  growth inhibition: 5.85%
[6]
  growth inhibition: -21.7%

## O=C1CN(C=C2C(=O)NC(=O)NC2=O)C(=S)N1
[1]
  growth inhibition: -53.8%
[2]
  growth inhibition: -23.7%
[3]
  growth inhibition: -43%
[4]
  growth inhibition: -36.7%
[5]
  growth inhibition: -22.3%
[6]
  growth inhibition: -71.2%

## O=C(Nc1ccccc1C(F)(F)F)Oc1ccc(Cl)cc1Cc1ccccc1
[1]
  growth inhibition: 99.4% (active)
[2]
  growth inhibition: 99.6% (active)
[3]
  growth inhibition: 99.7% (active)
[4]
  growth inhibition: 99.3% (active)
[5]
  growth inhibition: 99.2% (active)
[6]
  growth inhibition: 99.5% (active)

## Cc1cccc(C)c1NCC1CO1 (stereo unspecified)
[1]
  growth inhibition: -17.4%
[2]
  growth inhibition: -14.3%
[3]
  growth inhibition: -6.3%
[4]
  growth inhibition: 13.2%
[5]
  growth inhibition: -17.6%
[6]
  growth inhibition: -11.2%

## O=C(CCCCl)c1ccccc1
[1]
  growth inhibition: 0.75%
[2]
  growth inhibition: -4%
[3]
  growth inhibition: -18.1%
[4]
  growth inhibition: 2.35%
[5]
  growth inhibition: -7.1%
[6]
  growth inhibition: -2.6%

## C=C(C)C(O)CC(C)C (stereo unspecified)
[1]
  growth inhibition: -8.6%
[2]
  growth inhibition: 13.9%
[3]
  growth inhibition: -15.2%
[4]
  growth inhibition: 7.65%
[5]
  growth inhibition: 2.95%
[6]
  growth inhibition: 0.2%

## CN(/N=C/c1ccc(O)c(/C=N/N(C)c2ccccn2)n1)c1ccccn1
[1]
  growth inhibition: -9.45%
[2]
  growth inhibition: 8%
[3]
  growth inhibition: -3.35%
[4]
  growth inhibition: -11.9%
[5]
  growth inhibition: -2.7%
[6]
  growth inhibition: 8.3%

## CCCCCCCCCCCCCCCCCC(=O)c1ccc(OC)c(OC)c1
[1]
  growth inhibition: -14.8%
[2]
  growth inhibition: -12.8%
[3]
  growth inhibition: -31.1%
[4]
  growth inhibition: -37.5%
[5]
  growth inhibition: -24.4%
[6]
  growth inhibition: -1.25%

## O=C(O)C(CCS)(c1ccccc1)c1ccccc1
[1]
  growth inhibition: 17.2%
[2]
  growth inhibition: -5.7%
[3]
  growth inhibition: 0.3%
[4]
  growth inhibition: 20.2%
[5]
  growth inhibition: 2.15%
[6]
  growth inhibition: 2%

## CC(C)(C)c1ccccc1OC(=O)Nc1ccc(F)cc1
[1]
  growth inhibition: 3.65%
[2]
  growth inhibition: 7.1%
[3]
  growth inhibition: 7.4%
[4]
  growth inhibition: -14.2%
[5]
  growth inhibition: 19.1%
[6]
  growth inhibition: -3.7%

## N=c1sc(N2CCOCC2)nn1CC(=O)c1ccccc1
[1]
  growth inhibition: 3.25%
[2]
  growth inhibition: -20.9%
[3]
  growth inhibition: -18.2%
[4]
  growth inhibition: 4.35%
[5]
  growth inhibition: -17.1%
[6]
  growth inhibition: 15.1%

## COC(=O)c1ccc2c(c1)CC1(C2)Cc2cc3c(cc2C1=O)CCC3 (stereo unspecified)
[1]
  growth inhibition: -3.35%
[2]
  growth inhibition: -37.8%
[3]
  growth inhibition: -0.5%
[4]
  growth inhibition: -3.15%
[5]
  growth inhibition: 14.3%
[6]
  growth inhibition: -5.3%

## Cn1c2ccc(Br)cc2c2cc(Br)cc([N+](=O)[O-])c21
[1]
  growth inhibition: 6.55%
[2]
  growth inhibition: 5.05%
[3]
  growth inhibition: 14.9%
[4]
  growth inhibition: -4.95%
[5]
  growth inhibition: -2.05%
[6]
  growth inhibition: 15.3%

## C=C(C)COC(OCC(=C)C)C(C)C
[1]
  growth inhibition: 26.4%
[2]
  growth inhibition: 3.05%
[3]
  growth inhibition: 3.45%
[4]
  growth inhibition: 9.35%
[5]
  growth inhibition: 22.2%
[6]
  growth inhibition: 12.2%

## CCn1cc(C(=O)O)c(=O)c2ccc(-c3ccncc3)cc21
[1]
  growth inhibition: 3.35%
[2]
  growth inhibition: 8.7%
[3]
  growth inhibition: 5.75%
[4]
  growth inhibition: -7.85%
[5]
  growth inhibition: 17%
[6]
  growth inhibition: 11.4%

## CCOC(=O)Nc1cccc(F)c1
[1]
  growth inhibition: -10.9%
[2]
  growth inhibition: 14.7%
[3]
  growth inhibition: 22.9%
[4]
  growth inhibition: -44.6%
[5]
  growth inhibition: -21.1%
[6]
  growth inhibition: -0.5%

## O=C(Nc1cc2ccccc2cc1C(=O)O)Nc1cccc2ccccc12
[1]
  growth inhibition: 10.2%
[2]
  growth inhibition: 7%
[3]
  growth inhibition: 32.6%
[4]
  growth inhibition: 6.2%
[5]
  growth inhibition: 20.1%
[6]
  growth inhibition: 30.3%

## COc1ccc(C=C2C(=O)OC(C)(C)OC2=O)cc1OC
[1]
  growth inhibition: -6.7%
[2]
  growth inhibition: -8.85%
[3]
  growth inhibition: -8.5%
[4]
  growth inhibition: 30%
[5]
  growth inhibition: -23.8%
[6]
  growth inhibition: -4.85%

## [O-][n+]1onc2c1/C(=N/O)CCC2
[1]
  growth inhibition: -17.2%
[2]
  growth inhibition: 4.6%
[3]
  growth inhibition: -14.3%
[4]
  growth inhibition: -2.3%
[5]
  growth inhibition: -4.1%
[6]
  growth inhibition: 11.7%

## COCn1cnc2c(=O)n(-c3ccc(OC)cc3)c(=S)n(-c3ccc(OC)cc3)c21
[1]
  growth inhibition: 21.1%
[2]
  growth inhibition: -13.7%
[3]
  growth inhibition: -28.9%
[4]
  growth inhibition: -2.65%
[5]
  growth inhibition: -21.4%
[6]
  growth inhibition: -53.1%

## O=[N+]([O-])/C(Cl)=C(/C(Cl)=C(Cl)Cl)N1CCOCC1
[1]
  growth inhibition: 5.55%
[2]
  growth inhibition: 4.8%
[3]
  growth inhibition: 44%
[4]
  growth inhibition: 6.35%
[5]
  growth inhibition: 23.9%
[6]
  growth inhibition: 11.7%

## CCOC(=O)CCCC(=O)N(CC(=O)OCC)Cc1ccccc1
[1]
  growth inhibition: 2.6%
[2]
  growth inhibition: 12.1%
[3]
  growth inhibition: 13.2%
[4]
  growth inhibition: -4.9%
[5]
  growth inhibition: 5%
[6]
  growth inhibition: -5.85%

## Cc1cc2c(cc1Cl)SC(NNc1ccc([N+](=O)[O-])cc1)=NS2(=O)=O
[1]
  growth inhibition: 34.6%
[2]
  growth inhibition: 2.4%
[3]
  growth inhibition: 4.6%
[4]
  growth inhibition: -7.85%
[5]
  growth inhibition: -19.6%
[6]
  growth inhibition: 26.9%

## COc1cc(OC)c(C2c3cc4c(cc3OC(N3CCCC3)C2C)OCO4)c(OC)c1 (stereo unspecified)
[1]
  growth inhibition: 17.1%
[2]
  growth inhibition: -11.8%
[3]
  growth inhibition: 2.45%
[4]
  growth inhibition: 18%
[5]
  growth inhibition: -5.1%
[6]
  growth inhibition: -1.4%

## O=C[C@@H](CO)O[C@H](C=O)c1c[nH]c(=O)[nH]c1=O
[1]
  growth inhibition: -24.1%
[2]
  growth inhibition: -13.2%
[3]
  growth inhibition: -23.9%
[4]
  growth inhibition: -10.5%
[5]
  growth inhibition: -36.5%
[6]
  growth inhibition: -54.5%

## Fc1ccccc1-c1nnc(-c2ccccc2F)o1
[1]
  growth inhibition: 1.65%
[2]
  growth inhibition: 8.3%
[3]
  growth inhibition: 6.85%
[4]
  growth inhibition: 10.8%
[5]
  growth inhibition: 48.2%
[6]
  growth inhibition: 1.3%

## CC1CCc2c(O)ccc(O)c21 (stereo unspecified)
[1]
  growth inhibition: 5.7%
[2]
  growth inhibition: 5.4%
[3]
  growth inhibition: 2.5%
[4]
  growth inhibition: -15.2%
[5]
  growth inhibition: -5%
[6]
  growth inhibition: 8.1%

## COc1cnc2cc(C(=O)O)c3ccccc3c2c1
[1]
  growth inhibition: 40.5%
[2]
  growth inhibition: 9.7%
[3]
  growth inhibition: 13.2%
[4]
  growth inhibition: 23.1%
[5]
  growth inhibition: -1.15%
[6]
  growth inhibition: 29.1%

## CCN(CC)CCCn1c(-c2ccccc2)ccc1-c1ccccc1
[1]
  growth inhibition: 10.1%
[2]
  growth inhibition: -6%
[3]
  growth inhibition: 8.1%
[4]
  growth inhibition: -16.4%
[5]
  growth inhibition: 21.4%
[6]
  growth inhibition: 18.4%
